# Measurements: PubChem BioAssay AID1671190 (National Center for Advancing Translational Sciences (NCATS), 2021)
# In all, about 580,000 compounds went through this assay and about 6,100 (1.1%) were called active. Not shown: some 15% with an inconclusive outcome. This is one part of a sample in which actives are shown more often than they occur. Values without a mark were called inactive. The call rests on the fitted dose curve; in most records, active means well fitted inhibition curve with a large enough effect; inconclusive means small, poorly fitted or top-dose-only effect, or another doubt; inactive means no such curve, though single readings can be large or run the other way.
# Target: Polyunsaturated fatty acid lipoxygenase ALOX12 (Homo sapiens) (UniProt P18054)
# Test: Primary qHTS assay for inhibitors of human arachidonate 12S-lipoxygenase (ALOX12): Round 2
# Conditions: purified 12hLO, xylenol orange hydroperoxide absorbance; series mostly up to 108 µM; activity change, negative = inhibition: at the top concentration
# Outline: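 Purified human 12hLO at 150 nM in 25 mM Hepes, 0.01% Triton X-100, pH 7.0, preincubated 15 min at room temperature with compound. Reaction started with 40 uM arachidonic acid, 30 min at room temperature. Hydroperoxide measured by Fe-xylenol orange, 573/405 nm absorbance ratio.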
# On the % scale 0 is the no-effect control and ±100 the full control effect; potency means the concentration at half of the fitted maximal effect.
# Polyunsaturated fatty acid lipoxygenase ALOX12 (Homo sapiens), sequence (P18054 whole entry, looked up): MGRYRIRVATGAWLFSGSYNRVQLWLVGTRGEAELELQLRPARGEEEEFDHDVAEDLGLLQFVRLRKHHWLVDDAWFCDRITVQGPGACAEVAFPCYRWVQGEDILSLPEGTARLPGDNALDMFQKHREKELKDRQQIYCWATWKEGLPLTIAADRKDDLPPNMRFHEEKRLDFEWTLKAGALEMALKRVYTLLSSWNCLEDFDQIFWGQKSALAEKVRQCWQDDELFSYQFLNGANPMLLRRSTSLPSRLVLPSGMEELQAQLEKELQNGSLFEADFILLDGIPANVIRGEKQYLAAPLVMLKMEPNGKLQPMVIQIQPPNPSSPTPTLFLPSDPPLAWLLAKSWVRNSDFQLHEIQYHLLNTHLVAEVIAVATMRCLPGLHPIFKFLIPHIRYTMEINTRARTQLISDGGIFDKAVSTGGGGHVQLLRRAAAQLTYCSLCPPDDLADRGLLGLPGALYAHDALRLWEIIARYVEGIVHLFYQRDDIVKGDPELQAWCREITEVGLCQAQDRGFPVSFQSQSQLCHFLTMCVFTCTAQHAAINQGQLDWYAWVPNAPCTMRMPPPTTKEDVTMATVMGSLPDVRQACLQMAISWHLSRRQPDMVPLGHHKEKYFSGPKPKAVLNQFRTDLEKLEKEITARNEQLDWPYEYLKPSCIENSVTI
Compound,"activity change, negative = inhibition",Potency
CCn1cc(CN2CCCC23CCN(c2ccc(C(F)(F)F)cn2)CC3)cc1C#N,52.7%,
Cn1cc(CN2CCn3c(nnc3[C@@H]3C[C@@H](O)CN3Cc3ccccc3)C2)c2ccccc21,-4.36%,
C/C(=N\NC(=O)C1CC1)C(C)C,31.5%,
O=[N+]([O-])c1cccc(-c2noc([C@@H]3C[C@@H](O)CN3Cc3cccnc3)n2)c1,-5.09% [at 176 µM],
CCc1c(C)sc(NC(=O)C2c3ccccc3Oc3ccccc32)c1C(=O)OC(C)C,0%,
O=C(c1ccc2c(c1)OCO2)N1CCC2(CC1)NC(=O)N(c1ccccc1)N2,,5.01 µM (active)
Cc1ccc(S(=O)(=O)NCC(C)NS(C)(=O)=O)cc1 (stereo not drawn),-14.4%,
Oc1ccccc1C1=NN(c2ccccc2)C(c2ccccc2)C1 (stereo not drawn),,15.8 µM (active)
CSc1nc(-c2cccs2)cc(C(F)(F)F)n1,-24.3%,
CCc1nnc(NC(=O)COc2ccc3c(C)cc(=O)oc3c2)s1,4.96%,
Cc1cccc(-c2nc(SCc3ccc(Br)cc3)n3[nH]c(=O)cc3n2)c1,-26.7%,
O=C(c1ccc(C(F)(F)F)cc1)N1CCC([C@@H]2CNC[C@H]2CO)CC1,,44.7 µM (active)
O=C(c1cccc(Cl)c1)N1CCC2(CC1)NCc1ccccc1NC2=O,3.75% [at 6.33 µM],
CC(c1ccc(S(N)(=O)=O)cc1)N(C)C(=O)CCc1ncc(-c2ccc(Cl)cc2)o1 (stereo not drawn),-1.85%,
CN1c2ccc(C=O)c3c(C=O)ccc(c23)N(C)C1(C)C,,28.2 µM (active)
CCc1nnsc1C(=O)N(C)CCOc1ccccc1,-7.12%,
O=C(CNCc1cccs1)Nc1cc(S(=O)(=O)N2CCCC2)ccc1Cl,2.03%,
Cc1ccc(N=C2NC(=O)/C(=C/C=C/c3ccco3)S2)cc1C,,10 µM (active)
CN(CC(=O)Nc1cc(Cl)ccc1F)Cc1ccccc1N1CCCCC1,10.9%,
[O-]/[N+](=C\c1ccc2ccccc2n1)c1ccccc1,,11.2 µM (active)
CCc1c(C)sc(NC(=O)c2cccs2)c1C(N)=O,,20 µM (active)
COc1ccccc1NS(=O)(=O)c1ccc2oc(SCCOc3ccccc3F)nc2c1,-14%,
CCOC(=O)c1cccc(NC(=O)N2CC[C@@H](CC(=O)N(C)CC#N)[C@@H](CC)C2)c1,7.29% [at 176 µM],
CCc1sc(C(=O)NC(C)C)cc1C,-26.1%,
Cc1cnc(CNc2cc(-c3c(C)noc3C)ncn2)cn1,-20.8%,
O=C1CC(c2ccccc2)C(c2ccccc2)=NN1 (stereo not drawn),2.96%,

Compound,"activity change, negative = inhibition",Potency
COC(=O)c1sc(=S)n(-c2ccccc2)c1N,,44.7 µM (active)
COc1ccc(-c2nc3cnccn3c2NC2CCCCC2)cc1-c1cccc(Cl)c1,,7.94 µM (active)
Cn1nnnc1SCCNCc1ccc(Cl)c(Cl)c1,-8.03%,
CCCN(CC(F)(F)F)C(=O)c1ccc(NC(=O)NC(C)C)cc1,-27.5%,
CCOc1ccccc1NC(=O)c1cnc2ccccc2n1,-89%,
CN(C)C[C@@H]1CN(Cc2ccccn2)C[C@H]1NC(=O)c1cc(F)ccc1Cl,113%,
CCCCCC1CCC(C(=O)Oc2ccc(C#N)cc2)CC1 (stereo not drawn),1.66%,
COc1cc(C2CC(=O)N3CN(Cc4ccccc4)CSC3=C2C#N)ccc1OCc1ccccc1 (stereo not drawn),,14.1 µM (active)
CC(C)CCC(=O)Nc1cc(S(=O)(=O)N2CCOCC2)ccc1N1CCCC1,-1.02%,
COC(=O)C1CCCCN1S(=O)(=O)c1cc(Cl)ccc1Cl (stereo not drawn),8.51%,
CCc1ccc(-c2ccccc2)nc1-c1ccccc1,6.65%,
CC(CCc1ccccc1)NC(=O)C1CC=CCC1 (stereo not drawn),4.29%,
Cc1scc(C(=O)NNC(=S)NCC(C)C)c1C,-23.5%,
CC1=C(C)CC(C(=O)NCCN2CCOCC2)C(C(=O)O)C1 (stereo not drawn),0.372%,
COCCNc1cc(-c2c(C)noc2C)ncn1,,39.8 µM (active)
O=C(Nc1ccccc1NS(=O)(=O)c1cccs1)c1ccc([N+](=O)[O-])cc1,-7.02%,
Cc1ccccc1C(=O)NCCN=C1NS(=O)(=O)c2ccccc21,9.19%,
CN(c1ccccc1)S(=O)(=O)c1ccc(NC(=O)COc2ccccc2)cc1,36.6%,
CN(C)c1ccc(C=O)s1,-2.25%,
Cc1ccc(N2C(=O)C3N=NN(CC(=O)N4N=C(c5cccc6ccccc56)CC4c4ccccc4)C3C2=O)cc1 (stereo not drawn),0%,
CC1CCCN(CC(=O)Nc2oc3ccccc3c(=O)c2-c2ccccc2)C1 (stereo not drawn),53.9%,
CCN(CC(=O)NC(C)C)C(=O)Cn1c(=O)c2c(ncn2CC(C)C)n(Cc2ccccc2)c1=O,0.5%,
COC(=O)C1=C(C)N=C2SC=C(CC(=O)NCc3ccccc3F)N2C1c1ccccc1Cl (stereo not drawn),13.3%,
CCc1nn2c(=O)cc(CNc3cc(F)ccc3F)nc2s1,-18.2%,
CC1CCN(CCCNC(=O)c2cc(=O)c3ccccc3o2)CC1,-3.13%,
O=C1CC(c2ccc(C(F)(F)F)cc2)c2sc(C(=O)O)c(-c3ccccc3)c2N1 (stereo not drawn),-20.3%,

Compound,"activity change, negative = inhibition",Potency
Cc1cc2cc(-c3c(C)noc3C)nc(NCc3cccnc3)c2o1,42.9% [at 176 µM],
Cc1ccc(-n2nnc(C(=O)NCC(C)C)c2C)cc1Cl,-28.3%,
COc1ccccc1-c1nc(N2CCN(C)CC2)c2ccccc2n1,,28.2 µM (active)
COCC1CN(Cc2cn(C)c3ccc(OC)cc23)CC12CCNCC2 (stereo not drawn),19%,
CCCn1nc(C(=O)NC2CCN(C(C)C)CC2)c2ccccc2c1=O,3.11%,
COc1ccc(-n2c(-c3ccc(OC)c(OC)c3)n[nH]c2=S)cc1,,17.8 µM (active)
CCc1ccc(C(=O)Nc2ccc(Cl)cc2)cc1S(=O)(=O)N1CCOCC1,-4.05%,
CC(C)Nc1nc(N(c2ccccc2)c2ccccc2)nc(-n2ccnc2)n1,51.5%,
Cc1csc2nc(COc3ccc(NC(=O)COc4ccccc4)cc3)cc(=O)n12,-26.8%,
C=CCNC(=O)COc1coc(CN2CCN(Cc3ccccc3)CC2)cc1=O,30.2%,
COc1cc(Cl)c(C)cc1NC(=O)Cn1nc(-c2cccs2)oc1=O,65.1%,
O=C(CN1C(=O)CC2(CCCCC2)C1=O)c1c[nH]c2ccccc12,24.3%,
Cc1ccc(-n2c(=O)c3cccnc3n2CC(=O)Nc2ccc(F)cc2F)cc1C,-4.07%,
Cc1cc(C)c(NS(=O)(=O)c2ccc(S(=O)(=O)N3CCCC3)cc2)c(C(=O)O)c1,,39.8 µM (active)
O=C(CCc1ccccc1)Nc1ccc(Cl)c(C(F)(F)F)c1,-15.2%,
CN(C)S(=O)(=O)c1ccc(C(=O)NCCN=C2NS(=O)(=O)c3ccccc32)cc1,1.56%,
O=C(Nc1ccccc1Br)c1nc2ccccc2nc1N1CCOCC1,23.4%,
Cc1ccc(C(=O)c2ccccc2C(=O)OCc2ccccc2Cl)cc1,-2.13%,
CCC(=O)Nc1ccccc1-c1nc2ccccc2n(CC(=O)Nc2ccc(NC(C)=O)cc2)c1=O,-26.1%,
Cc1nnc(SCC(=O)NNC(=O)c2ccc(Cl)cc2)n1CC1CCCO1 (stereo not drawn),0.528%,
CCOC(=O)c1ccc(Nc2c(C(=O)OCC)cnc3ccc(OCC)cc23)cc1,-26.7%,
O=C(c1ccco1)N1CCN=C1SCc1cccc(Cl)c1,-7.97%,
COc1ccccc1C(=O)N1CCc2c(nc3cc(-c4ccccc4Cl)[nH]n3c2=O)C1,-1.72%,
CCN(CC)c1ccc(NC(=O)CSc2ncnc3ccccc23)cc1,-15.3%,
CS(=O)(=O)c1ccc(C(=O)NNC(=O)c2cccs2)cc1,3.89%,
CC[C@@H]1Cc2cc(O)ccc2C2=C1c1ccc(O)cc1C[C@H]2CC,,50.1 µM (active)

Compound,"activity change, negative = inhibition",Potency
Cc1cccc2c1NC(=O)C21CC(=O)Nc2c1cnn2C(C)(C)C (stereo not drawn),-1.1%,
Cc1cc2nc(-c3ccc(NC(=O)c4cc5ccccc5o4)cc3)oc2cc1C,-10.3%,
O=C(Nc1ccc2c(c1)OCCO2)c1nn(-c2ccccc2)c(=O)c2ccccc12,0.0556%,
COc1ccc(-c2nc3ccncc3[nH]2)cc1,43.2% [at 176 µM],
CN(CC(=O)Nc1ccc(N2CCOCC2)cc1)CC(=O)Nc1ccccc1[N+](=O)[O-],1.25%,
CCCOc1cccc(-c2cc(C(=O)OC)c3ccccc3n2)c1,4.79%,
O=C1[C@@H]2C[C@@H](CN2Cc2ccc3ccccc3n2)Oc2ccccc2N1Cc1ccccc1,,8.91 µM (active)
O=C(O)COc1ccc2c(=O)c(Oc3ccc(Cl)cc3)coc2c1,,12.6 µM (active)
CC(C)=CCc1ccc(O)c(=O)cc1C(C)C,,25.1 µM (active)
CCCCc1nc2sc(C(=O)OCC)c(N)c2c2c1COC(C)(C)C2,10.5%,
CCCc1noc(-c2ccn3c(CNC(=O)c4ccc(N(C)C)cc4)nnc3c2)n1,,44.7 µM (active)
COC(=O)COc1ccc2c(=O)c(Oc3ccccc3Br)coc2c1,0%,
O=C(CSc1ncnc2sc3c(c12)CCCC3)Nc1ccc(F)cc1,-0.335%,
O=C(Cc1ccccc1)Nc1sc2c(c1C(=O)Nc1ccc(Br)cc1)CCC2,-16%,
Cc1onc(-c2ccc(F)cc2F)c1C(=O)Nc1cccc(C(F)(F)F)c1,-19%,
C/C(=N\NC(=S)NCc1ccccc1)c1ccc(Cl)cc1,,31.6 µM (active)
O=C(Nc1ccnc(Cl)c1)C1CC2CCC1C2 (stereo not drawn),-11.1%,
COc1cccc(C2CC(=O)Nc3nc(N)sc32)c1OCc1ccccc1 (stereo not drawn),,7.94 µM (active)
COc1ccc2cc(S(=O)(=O)c3ccc(Cl)c(Cl)c3)c(=O)oc2c1,6.23%,
O=C(CCc1c[nH]c2ccccc12)NCCc1cccnc1,-7.37%,
Cc1ncc(-c2ccc(S(=O)(=O)Nc3ccc(F)c(F)c3)cc2)o1,-25.2%,
S=c1[nH]nc(CSCc2ccc(Cl)cc2Cl)n1-c1ccccc1,,28.2 µM (active)
CCCC1CCC(c2ccc(-c3ccc(CC)cn3)cc2F)CC1 (stereo not drawn),2.03%,
CCc1cccc2c(C(=O)CSc3nncn3C(C)C)c[nH]c12,-38.3%,
O=C(NCCC(=O)N1CCn2nc(C(=O)O)cc2C1)c1ccc(F)cc1,4.72%,
